# Test results: the supplement of paper PMC6555819
# Columns and labels:
# Test in all cases: PBM binding z-score (relative to random genomic background probes); higher = stronger binding; sequences stand for … in GC…GCGATTGACAGCGTAGAATGAAGG
# [1] = test system: FXR:RXRa (NR concentration 270 nM, RXRa partner concentration 90 nM)
# Procedure, shortened: (§1)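 Each nuclear receptor dimer, without ligand, was incubated for 1 h on custom Agilent 4×180K protein-binding microarrays. Binding was detected with antibodies against each partner (one per run), and scanned fluorescence was regression-normalized. The binding z-scores are referenced to random human genomic background probes.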
# [2] = test system: LXRa:RXRa (NR concentration 270 nM, RXRa partner concentration 90 nM)
# Procedure, shortened: as §1
# [3] = test system: LXRa homodimer (NR concentration 270 nM)
# Procedure, shortened: as §1
# [4] = test system: LXRb:RXRa (NR concentration 270 nM, RXRa partner concentration 90 nM)
# Procedure, shortened: as §1
# [5] = test system: LXRb homodimer (NR concentration 270 nM)
# Procedure, shortened: as §1
# [6] = test system: PPARa:RXRa (NR concentration 270 nM, RXRa partner concentration 90 nM)
# Procedure, shortened: as §1
# [7] = test system: PPARg:RXRa (NR concentration 180 nM, RXRa partner concentration 90 nM)
# Procedure, shortened: as §1
# [8] = test system: PPARg:RXRa 270nM:90nM, anti-RXR (NR concentration 270 nM, RXRa partner concentration 90 nM)
# Procedure, shortened: as §1
# [9] = test system: PPARg:RXRa 30nM:10nM, anti-RXR (NR concentration 30 nM, RXRa partner concentration 10 nM)
# Procedure, shortened: as §1
# [10] = test system: PPARg:RXRa 90nM:30nM, anti-RXR (NR concentration 90 nM, RXRa partner concentration 30 nM)
# Procedure, shortened: as §1
# [11] = test system: PPARg:RXRa DBDmut IVT, anti-RXR (DBD mutation: RXRa K156A/R161A, NR concentration 270 nM, RXRa partner concentration 90 nM)
# Procedure, shortened: as §1
# [12] = test system: PPARg:RXRa IVT, anti-PPARg (NR concentration 270 nM, RXRa partner concentration 90 nM)
# Procedure, shortened: as §1
# [13] = test system: PPARg DBDmut:RXRa IVT, anti-PPARg (DBD mutation: PPARg1 K132A/R137A, NR concentration 270 nM, RXRa partner concentration 90 nM)
# Procedure, shortened: as §1
# [14] = test system: PPARg DBDmut IVT, anti-PPARg (DBD mutation: PPARg1 K132A/R137A, NR concentration 270 nM)
# Procedure, shortened: as §1
# [15] = test system: PPARg homodimer (NR concentration 180 nM)
# Procedure, shortened: as §1
# [16] = test system: PXR:RXRa (NR concentration 270 nM, RXRa partner concentration 90 nM)
# Procedure, shortened: as §1
# [17] = test system: PXR homodimer (NR concentration 270 nM)
# Procedure, shortened: as §1
# [18] = test system: RARa:RXR (NR concentration 270 nM, RXRa partner concentration 90 nM)
# Procedure, shortened: as §1
# [19] = test system: RARa homodimer (NR concentration 270 nM)
# Procedure, shortened: as §1
# [20] = test system: RARb:RXRa (NR concentration 270 nM, RXRa partner concentration 90 nM)
# Procedure, shortened: as §1
Sequence,PBM binding z-score [1],PBM binding z-score [2],PBM binding z-score [3],PBM binding z-score [4],PBM binding z-score [5],PBM binding z-score [6],PBM binding z-score [7],PBM binding z-score [8],PBM binding z-score [9],PBM binding z-score [10],PBM binding z-score [11],PBM binding z-score [12],PBM binding z-score [13],PBM binding z-score [14],PBM binding z-score [15],PBM binding z-score [16],PBM binding z-score [17],PBM binding z-score [18],PBM binding z-score [19],PBM binding z-score [20]
CCAGACAGTTGAGAAGGTAACTCAGCCTCGATTA,0.18,0.172,0.398,0.125,0.336,0.142,0.175,-0.218,0.0704,0.0662,0.0699,-0.312,0.611,-0.051,1.22,0.00076,0.294,0.392,1.27,0.189
ATCGAAAGTTCGAAGGTGAGTATACCCACCCGAA,0.822,1.16,0.11,0.739,-0.0356,1.9,1.07,1.17,0.177,0.844,0.0334,0.537,0.525,0.231,0.595,1.16,-0.00599,1.67,-0.2,2.07
ACTGGTTGGTCAGCTGAGGTCACACACAATTCGG,3.86,3.31,2.58,3.6,0.876,3.6,1.53,2.1,0.448,1.43,0.671,2.22,1.22,0.402,3.12,5.37,2.47,4.61,1.92,3.73
CAACCTAGGTCAAAGGTCAAAGTCGAGCCAACCA,8.61,7.41,5.72,7.42,3.03,7.49,12.5,10.1,10.9,11.3,5.72,7.45,2.7,1.79,4.67,7.39,1.35,8.88,2.65,5.83
TCGAGTAGGTTAGTCGGGGCCTTCAGCCAACATA,-0.352,-0.131,-0.672,0.0154,-1.21,0.259,-0.8,0.291,0.448,0.62,1.83,1.08,-1.4,-0.48,-0.555,-0.49,-0.597,-0.0225,-1.38,0.0952
AATACAGGGTCACTAGGACAGAGTAGGTACGAAT,6.09,5.02,1.08,3.97,1.27,5.77,8.06,6.39,3.02,5.18,3.86,5.7,2.64,3.05,2.54,3.17,0.566,4.21,1.62,4.27
CCGACTGGGGCAAGGTTGCCATAACGCACAGCCA,-0.306,-0.375,-0.461,-0.29,-1.05,0.601,1.87,2.77,0.553,2.2,2.66,2.53,-0.344,-1.02,0.0482,-0.535,-0.379,-0.46,-0.394,0.641
CTACCAAGGTGAACAAGGTCGCTGATTACTATTC,1.1,1.05,-0.405,1.37,-0.68,2.38,1.17,1.36,-0.0103,0.78,2.41,2.81,0.217,0.423,0.663,1.7,0.349,1.89,-0.144,2.17
ACAGACAGGTGAGTGAAGTTAACTCAGCTGGACG,-0.59,-0.611,-0.779,-0.663,-0.63,-0.341,0.529,-0.616,-0.371,-0.832,0.505,0.404,-0.391,-0.406,-0.447,-0.325,-0.705,-0.744,-0.259,0.258
CCTAATGGGCCACGAAAGGTCATTGATTCAGTGA,3.91,5.44,4.82,4.5,0.556,4.42,3.05,4.1,1.8,3.4,3.95,4.1,0.487,0.297,2.38,5.44,1.32,5.08,0.945,4.16
TTACCAAGGTGAACGTCGTTGATCCCTCTGTAGA,0.766,0.802,-0.455,1.01,-0.681,1.99,0.984,1.25,0.514,1.07,2.54,3.17,0.0811,1.09,0.021,0.627,-0.305,1.26,-0.00319,1.77
AGAATGAGGTTACCAAAAATCAGGGAAACGCTTG,1.63,2.73,-0.193,1.54,-0.426,3.2,2.49,2.98,0.857,2.25,4.5,3.48,1.31,0.817,0.553,1.04,-0.0178,1.76,0.389,2.08
CCTGACGGGTCACTCCAGGTTATAGCATCGGAGT,3.43,7.46,1.51,4.58,-0.132,3.79,1.84,2.43,0.306,1.44,1.01,2.14,-0.43,-0.483,1.81,4.64,0.176,3.34,-0.12,3.31
TCTATTAGATGATTAGGGCAACCGAAACAGCGGA,0.507,0.432,0.054,0.49,0.329,0.871,0.674,1.88,3.31,2.68,2.02,1.09,0.897,0.561,0.156,0.4,-0.123,0.416,0.326,0.703
